This assay relates to gramicidin D channels in DC22:1PC lipid vesicles (bilayer-modifying potency). Nature of the assay: initial Tl+ fluorescence quench rate relative to no-drug control (NormRate, gramicidin monomer-dimer shift) (ratio (fold of control)); higher = stronger bilayer-modifying effect (equilibrium shifted toward conducting dimers), active = 1.5 or more. Particulars: 10 µM; lipid concentration 50 µM; temperature: 25 °C. The procedure:
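Stopped-flow fluorescence quench assay: ANTS-loaded DC22:1PC large unilamellar vesicles doped with gramicidin D (1:2000), 50 µM lipid, equilibrated 10 min with 10 µM drug (0.1% DMSO), mixed with Tl+ quench buffer at 25°C. Initial quench rate (Tl+ influx) was fitted with a modified stretched exponential and normalised to the no-drug control rate (NormRate); duplicates from two independent LUV preparations (triplicates for 7 drugs).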
Take `Cc1ncc(-c2ccnc(Nc3ccc(S(C)(=O)=O)cc3)n2)n1C(C)C`: the “initial Tl+ fluorescence quench rate” value was 1.03 (inactive).
With `COc1ccccc1OCCCCn1c(C2CC2)nc2ccccc21` the figure was 1.18 (inactive).
With `COc1ccc(OC)c(NCc2ccc3nc(N)nc(N)c3c2Cl)c1` the figure was 1.54 (active); with `CCCn1c(NC(=O)c2ccc3ccccc3n2)nc2ccccc21`, 1.4 (inactive); with `CC(C)/N=c1\cc2n(-c3ccc(Cl)cc3)c3ccccc3nc-2cc1Nc1ccc(Cl)cc1`, 5.63 (active).
The same measure for `C[C@H](C(N)=O)N1CCCC[C@@H]1c1ccc(OCc2cccc(F)c2)cc1`: 2.68 (active); for `Cc1ccc2[nH]c([C@H]3CCCNC3)c(-c3ccncc3)c2c1`: 1.42 (inactive); for `O=C(c1ccco1)N(CCCn1ccnc1)c1nc2c(Cl)cccc2s1`: 1.24 (inactive).
Regarding `FC(F)(F)c1ccc(N(c2cccnc2)C2CCN(c3ccc(C(F)(F)F)cn3)CC2)cc1`, the “initial Tl+ fluorescence quench rate” value was 1.56 (active).
With `Nc1ncc(-c2ccc(C(F)(F)F)nc2)cc1-c1ccc(C(F)(F)F)nc1`, the “initial Tl+ fluorescence quench rate” value was 1.08 (inactive).
In the case of `CC1(C)Cc2c(c(N3CCOCC3)nc3snc(Br)c23)CO1`, the “initial Tl+ fluorescence quench rate” value was 1.26 (inactive).
The same measure for `c1cc(C2=NCCN2)cc(-c2cc(-c3ccc(C4=NCCN4)cc3)no2)c1`: 1.17 (inactive); for `O=C(Cn1ccnc1[N+](=O)[O-])NCc1ccccc1`: 1.01 (inactive); for `COc1ccc(C2(C(=O)Nc3ccc(Br)cc3)CCCC2)cc1`: 1.14 (inactive).
With `CCCCOC(=O)Nc1cc2nc(C3CCCCC3)[nH]c2cc1N1CCCC1` the figure was 1.33 (inactive).
With `O=C(NCCN1CCCC1)c1cc(NCCN2CCOCC2)nc2ccc(Cl)cc12` the figure was 1.15 (inactive).
For the compound `Cc1ccc(-c2cc(C(=O)Nc3cccnc3)c3cc(Br)ccc3n2)cc1`, the “initial Tl+ fluorescence quench rate” value is 2.5 (active).
The same measure for `COc1cccc(OC)c1C(=O)Nc1ccc(Cl)c(-c2nc3ccccc3s2)c1`: 3.12 (active).
The same measure for `CCCCCCCCCCCCCCCCOP(=O)([O-])OCC[N+](C)(C)C`: 2.31 (active).
The same measure for `Clc1cccc(CO[C@H]2CCc3ccccc3[C@@H]2n2ccnn2)c1`: 1.37 (inactive); for `Nc1nc(N)c2c3c(sc2n1)CN(Cc1ccccc1)CC3`: 1.04 (inactive); for `Brc1cncc(-c2cc(NCCCn3ccnc3)nc(-c3ccccc3)n2)c1`: 2.73 (active).
On to `CN1CCN(c2nccc3[nH]c(-c4cccc(F)c4)cc23)CC1`, for which the “initial Tl+ fluorescence quench rate” value is 1.1 (inactive).
With `CCCCc1ccc(C(=O)Nc2nccc3ccccc23)nc1` the figure was 1.33 (inactive); with `Nc1ncnc2c1c(Cc1cccc3ccccc13)nn2CC1CCNCC1`, 1.15 (inactive).
With `O=C(Nc1nc(-c2ccccn2)cs1)c1cncn1-c1ccccc1` the figure was 1.1 (inactive).
With `CC(=O)N(CCN(C(=O)c1ccc(F)cc1)c1ccccc1)c1ccccc1` the figure was 1.14 (inactive); with `O=C(OCc1ccccc1)N1CCC(c2cc(-c3ccncc3)c(-c3ccc(F)cc3)[nH]2)CC1`, 2.36 (active).
Regarding `CN1CCC(NCc2cccc(-c3ccc(S(=O)(=O)NCc4ccccc4)cc3)c2)CC1`, the “initial Tl+ fluorescence quench rate” value is 1.94 (active).
Turning to `CN(C(=O)c1cc2c(-c3cncnc3)cccc2[nH]1)c1ccccc1`, the “initial Tl+ fluorescence quench rate” value was 1.12 (inactive).
The same measure for `CC(C)(C)CN1C(=O)C(c2ccccc2)(c2ccccc2)N=C1N`: 2.96 (active).
The same measure for `O=C(c1cc2ccccc2o1)N1CCN(Cc2ccc3c(c2)OCO3)CC1`: 1.08 (inactive); for `O=C(Nc1cccc(Cl)c1)c1cnc(N2CCN(c3ccncc3)CC2)c(Cl)c1`: 3.74 (active).
In the case of `CC(C)(C)n1nc(Cc2ccc(F)c(Cl)c2)c2c(N)ncnc21`, the “initial Tl+ fluorescence quench rate” value was 1.84 (active).
For the compound `CC(C)[C@H](C(=O)Nc1ccc(S(=O)(=O)N(C)C)cc1)c1ccc(Cl)cc1`, the “initial Tl+ fluorescence quench rate” value was 4.3 (active).
With `CCOc1ccc(-c2nc(CNCCc3ccc(F)cc3)cs2)cc1` the figure was 1.44 (inactive).
The same measure for `[H]/N=C(\N)c1ccc(OCCCCCOc2ccc(/C(N)=N\[H])cc2)cc1`: 1.02 (inactive); for `COc1cccn2c(C(=O)N3CCCCC3)c(C(F)(F)F)nc12`: 1.08 (inactive); for `CN1CCN(c2nccc3nc(-c4ccc(F)c(F)c4)[nH]c23)CC1`: 1.11 (inactive).
As to `FC(F)(F)c1cc(NCCc2ccccc2)nc(-c2ccccn2)n1`, the “initial Tl+ fluorescence quench rate” value was 1.31 (inactive).
